This passage reports inhibition results from PubChem BioAssay.

Unmarked numbers belong to inactive results. How the calls were made is not given here.

For the experiment, the target named is Pantothenate synthetase (Mycobacterium tuberculosis (strain ATCC 25618 / H37Rv)) (UniProt P9WIL5). The experiment is described as follows: Coupled enzyme confirmation of inhibitors against recombinant Mtb PanC (AID 375).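 Further: 0% = full reaction with vehicle and 100% = no enzyme background.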 The following applies: coupled enzyme assay; at 10 µM, stronger effect = higher value.
Pantothenate synthetase (Mycobacterium tuberculosis (strain ATCC 25618 / H37Rv)), sequence (P9WIL5 whole entry, looked up): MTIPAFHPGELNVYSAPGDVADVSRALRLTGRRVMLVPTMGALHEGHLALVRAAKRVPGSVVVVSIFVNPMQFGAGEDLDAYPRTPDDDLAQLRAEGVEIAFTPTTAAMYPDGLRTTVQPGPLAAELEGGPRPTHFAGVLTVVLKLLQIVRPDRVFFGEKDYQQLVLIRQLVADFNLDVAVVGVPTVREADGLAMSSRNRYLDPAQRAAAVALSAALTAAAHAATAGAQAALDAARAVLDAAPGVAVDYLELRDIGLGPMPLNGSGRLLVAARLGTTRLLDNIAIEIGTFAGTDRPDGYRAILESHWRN
Regarding `COc1ccc2c(CC(=O)Nc3nnc(C4CC4)s3)coc2c1`, the inhibition is 0%.
As to `COCCNC(=O)C(c1ccc(C)o1)N(Cc1ccc(F)cc1)C(=O)Cn1nnc2ccccc21` (stereo not given), the inhibition was 8%.
The same measure for `Cc1cc(NS(=O)(=O)c2ccc(N)cc2)no1`: 1%.
For `Cc1cccc(N2CCN(C(=O)c3cc4ccccc4oc3=O)CC2)c1C`, the inhibition was 0%.
For the compound `CCOc1cc(C(=O)NCc2nnc(SCC(=O)OC)n2C)cc(OCC)c1OCC`, the inhibition is 2%.
The result for `COc1ccc(C)cc1NC(=O)C1CCN(S(=O)(=O)c2cccc3cccnc23)CC1` reads 19%.
The same measure for `CCOC(=O)c1sc2cccc(F)c2c1N`: 13%; for `CCNC(=O)N(C(=O)NCC)n1c(C)nnc1C`: 0%.
The same measure for `CCn1ncc(C2=NOC(C(=O)Nc3ccc4c(c3)OCO4)C2)c1C` (stereo not given): 0%.
Consider `COc1cccc(NC(=O)N2CCN(C(=O)C(Cc3ccc(OC)c(OC)c3)NC(C)=O)CC2)c1` (stereo not given), for which the inhibition was 0%.
The same measure for `Cc1nc(CNS(=O)(=O)c2cccc(F)c2)cs1`: 0%.
For the compound `Cc1ccc(C2C(C#N)=C(N)Oc3cc4c(cc32)OCO4)cc1` (stereo not given), the inhibition was 8%.
The same measure for `Cc1ccc(S(=O)(=O)N2CCN(c3nc(C(C)C)c4c(c3C#N)CC(C)(C)OC4)CC2)cc1`: 0%; for `COc1ccc(CCN2CC(O)=C(c3nc4ccccc4c(=O)[nH]3)C2=N)cc1OC`: 0%; for `COC(=O)c1cc(NC(=O)C2COc3ccccc3O2)cc(C(=O)OC)c1` (stereo not given): 0%.
On to `CCOc1ccccc1N1CCN(c2nc3ccccc3nc2C(C#N)C(=O)OC)CC1` (stereo not given), for which the inhibition was 5%.
The result for `Cn1c(=O)c2c(nc(SCc3nn[nH]n3)n2Cc2ccccc2F)n(C)c1=O` reads 0%.
The result for `Cc1noc(COc2ccccc2OCC(O)CNC(C)(C)C)n1` (stereo not given) reads 4%; that for `C=CCSc1nnc(Cc2c(C)[nH]c3ccccc23)o1`, 0%.
The result for `COc1cc(C(=O)Nc2ccc3c(c2)C(=O)N(CCC(=O)O)C3=O)cc(OC)c1OC` reads 0%; that for `CCc1cc(=O)n2[nH]c(C)c(-c3ccccc3OC)c2n1`, 4%; that for `COc1ccc(C(=O)NCc2nnc(SCC(=O)Nc3cc(C)cc(C)c3)o2)cc1OC`, 0%.
Take `Cc1cc(C)cc(OCC(=O)NC2=NCCS2)c1`: the inhibition was 0%.
The result for `O=C(CNC(=O)c1ccccc1C(=O)O)c1ccccc1` reads 0%.
As for `Cc1nc2ccccc2c2oc(C(=O)NCC3COc4ccccc4O3)cc12` (stereo not given), the inhibition was 0%.
The result for `Cc1cc(=O)n2nc(-c3ccccc3)sc2n1` reads 0%; that for `Cc1nc2ncnn2c(N2CCC(C(=O)NCC3CCCO3)CC2)c1Cc1ccccc1` (stereo not given), 0%; that for `CC(=O)Nc1c(Cl)n(C(C)=O)c2ccccc12`, 7%.
The result for `Cc1cccc(N2C(=O)CC(N(C(=O)c3ccco3)c3cccc(C)c3)C2=O)c1` (stereo not given) reads 0%; that for `O=C(Nc1ccccc1-c1ccccc1)NC1CCN(CC(=O)N2CCOCC2)CC1`, 0%; that for `O=C1OC(c2ccc(O)cc2)(c2ccc(O)cc2)c2ccccc21`, 4%.
The same measure for `COc1ccc(-n2nnnc2SCC(=O)N2CCOCC2)cc1`: 3%.
For `Cc1c(C#N)c2ncnc(-c3ccccc3)c2n1-c1ccccc1`, the inhibition was 0%.
The same measure for `CCN1CCN(c2nc3c(c(=O)n(C)c(=O)n3C)n2Cc2cccc3ccccc23)CC1`: 0%; for `CCOC(=O)N1CCN(C(c2ccc(Cl)cc2)c2sc3nc(C)nn3c2O)CC1` (stereo not given): 0%; for `O=C(CSCc1n[nH]c(=O)[nH]1)NCCOc1cccc(Oc2ccccc2)c1`: 1%.
As to `COC(=O)c1sc(S(=O)(=O)Nc2ccc3cn[nH]c3c2)c(C(=O)OC)c1C`, the inhibition is 0%.
The result for `CC(C)COC(=O)N(C)c1ccc(C(O)(C(F)(F)F)C(F)(F)F)cc1` reads 5%; that for `O=C(Nc1ccccc1C(=O)N1CCOCC1)C1COc2ccccc2O1` (stereo not given), 0%.
The same measure for `Cc1nn(-c2ccc(F)cc2)c2sc(C(=O)OCC(=O)N3CCC(C)CC3)cc12`: 0%.

A word on the inhibition: it is the drop in the measured response relative to a control, in per cent.
